High-throughput results as filed in PubChem BioAssay.
Giardia kill: Giardia lamblia killing; Giardia lamblia trophozoite viability; activity change, % at 7.66 µM, hits read low; 340,000 compounds, 0.15% hits; in the data active = activity change below about -80%; inconclusive = between about -30% and that limit;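 also: parasites exposed to compound for two days anaerobically before the ATP read; % is scaled to controls: 0 for no effect and ±100 for the full control effect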
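Compounds were tested on trophozoites seeded at 100 cells/well and held 48 hrs at 37 deg C anaerobically. An ATP-based luminescent kit measured the remaining live cells.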
TGFb SMAD3 inh: inhibitors of TGF-b signaling; 410,000 compounds, 1.2% hits; Potency, µM (doses to about 46.1 µM), inactives show top-dose activity, negative = inhibition, actives largely listed as inhibitors; HepG2 CAGA-GFP TGF-b/SMAD3 reporter, GFP fluorescence, 18 h; TGF-beta stimulated, 500 pg/mL final; also: potency is read from the fitted curve at half-maximal effect; % is scaled to controls: 0 for no effect and ±100 for the full control effect; nearly all actives have a fitted effect of over 65% in size
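Smad-responsive CAGA-GFP expression was quantified in HEPG2 cells exposed to compounds and 500 pg/mL final TGF-beta for 18 h at 37 degrees C; unstimulated wells defined full inhibition.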
HT1080-NT tox: kills 2HG-producing HT-1080-NT fibrosarcoma cells; HT-1080-NT fibrosarcoma viability, CellTiter-Glo ATP luminescence, 48 h; AID 686970; Potency, µM (doses to about 46.1 µM), for the others: at the highest dose activity, negative = less viability, hits mostly cytotoxic; 360,000 compounds, 1.6% hits;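 also: NT is the 2HG producing partner of a matched IDH1 knockdown line; potency is read from the fitted curve at half-maximal effect; 0% = DMSO-treated cells and -100% = media-only wells without cells; nearly all actives have a fitted effect of over 55% in size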
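A 48-hour cytotoxicity screen used HT-1080-NT cells plated 2 hours before compound delivery. ATP-based CellTiter-Glo luminescence measured viability, normalized to DMSO and no-cell controls.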
HT1080 IDH1KD tx: HT-1080 IDH1 knockdown cell toxicity (counter line) | HT-1080 IDH1 knockdown viability, ATP luminescence, 48 h | Potency, µM (doses to about 46.1 µM), without a hit: top-dose activity, negative = toxicity, hits mostly cytotoxic | 360,000 compounds, 2% hits;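 also: potency is read from the fitted curve at half-maximal effect; 0% = DMSO wells and -100% = cell-free medium wells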
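Assay cells: HT-1080 with IDH1 knockdown, 750 per well, RPMI/5% FBS. Exposure: 48 h at 37 °C following 2 h pre-incubation. Read: CellTiter-Glo luminescence; fitted concentration-response, curve class assigned.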
HepG2 tox: HepG2 cytotoxicity, counter-screen for TGF-b inhibitors; AID 588856; Potency, µM (series often up to 46.1 µM), inactives show at the highest dose activity change, negative = cytotoxicity, usual class: cytotoxic; HepG2 CAGA-GFP viability, ATP luminescence, 18 h; 410,000 compounds, 0.76% hits; also: potency is read from the fitted curve at half-maximal effect
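HepG2 CAGA-GFP cells (1000/well, DMEM with 1% FBS) received compound, then TGF-beta at 500 pg/mL final, and were incubated 18 hours at 37 degrees C. Viability was read by CellTiter-Glo luminescence. Media-only wells were set as complete cell-killing and DMSO as no toxicity.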
IL1B secr inh: inhibitors of inflammasome signaling (IL-1 beta secretion). THP-1 LPS/ATP IL-1B secretion, AlphaLISA, 16 h; stronger effect = lower value. 360,000 compounds, 4.7% hits. AID 743279. activity change, % at 57.5 µM; in the data active = activity change below about -50%; inconclusive = mostly about -30% to -49%; also: % is scaled to controls: 0 for no effect and ±100 for the full control effect
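Secreted IL-1B measured by AlphaLISA bead assay after 16 h compound exposure of THP-1 cells; compounds (final up to 57.5 uM) added 1 h before LPS (250 ng/mL) and ATP (1.25 mM) stimulation; lower signal means less secretion.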
* marks the source's active call; other numbers are inactive results; i = inactive; u = inconclusive; x = no result shown; ! = not active in a repeat. Hits are enriched below; roughly 6.5% of the tested compounds scored in any of these assays. Unless noted, calls follow the shape of the dose curve; as a rule, active = well fitted curve in the direction sought with a large enough effect; inconclusive = small, poorly fitted or top-dose-only effect, or another doubt; inactive = no such curve, though single readings can be large; an effect the other way counts as inactive or inconclusive.

SMILES	Giardia kill	TGFb SMAD3 inh	HT1080-NT tox	HT1080 IDH1KD tx	HepG2 tox	IL1B secr inh
O=C(Nc1ccccc1)C1=C[C@H](c2ccc(Br)cc2)C[C@H](OCc2ccc(CO)cc2)O1	0	u	-18%	-3%	-7%	-53*
CCOC(=O)Cc1[nH]nc2c1C(c1cccc(OC)c1OC)C(C#N)=C(N)O2 (stereo unspecified)	1	-2%	1%	4%	3%	-9
CN(C(=O)c1cccc(NC(=O)Cc2ccc(NC(=O)C3CCCN(S(=O)(=O)c4cccc([N+](=O)[O-])c4)C3)cc2)c1)C1CCCCC1 (stereo unspecified)	-10	u	10%	3%	-7%	-2
Cn1ccnc1C(=O)c1ccc(NN)c([N+](=O)[O-])c1	-28	-28%	-24%	u	0%	-217*
O=C(c1ccco1)N1CCN(c2ncnc3scc(-c4ccccc4)c23)CC1	-1	0%	7.3µM*	10µM*	-28%	1
COc1ccc(O)c(/C=N/NC(=S)NCCc2ccccc2)c1	11	u	15µM*	u	-166%	-97*
C=CCOC(=O)C1=C(C)NC(SC)=C(C#N)C1c1ccc(OCC)cc1 (stereo unspecified)	5	-7%	u	u	0%	-75*!
COc1ccc(C(C(=O)NC2CCCC2)N2CCc3ccccc32)cc1 (stereo unspecified)	-2	-4%	-1%	-3%	-12%	6
COC(=O)c1sccc1NC(=S)N1CCCC(C)C1 (stereo unspecified)	-17	3%	0%	-6%	-4%	20
COc1ccc(NC(=O)C2Cc3c(-c4cccc(C(N)=O)c4)ccnc3O2)cc1 (stereo unspecified)	x	8%	12µM*	15µM*	-22%	0
COc1cccc(/C=C2\SC(=S)N(CC3CCCO3)C2=O)c1 (stereo unspecified)	3	-2%	2%	-20%	-9%	-71*
COc1ccc(N2CCN(C(=O)/C=C/[C@H]3O[C@@H](n4ccc(=O)[nH]c4=O)[C@H](O)[C@@H]3O)CC2)cc1	x	-9%	2%	9%	1%	11
Cc1ccc2nc(C3CCCN(C(=S)Nc4cccc(C)c4C)C3)[nH]c2c1 (stereo unspecified)	-8	u	u	u	-57%	-6
CN1/C(=C\C(=O)c2ccco2)C(C)(C)c2ccccc21	14	u	u	10µM*	-31%	u
CN(CC(=O)NCc1ccc(F)cc1)CC(=O)Nc1ccc(Cl)c(C(F)(F)F)c1	0	u	u	u	-29%	-69*
CCOc1cccc2sc(N(CCN(CC)CC)C(=O)c3cccc(N4C(=O)CCC4=O)c3)nc12	19	-3%	-3%	-6%	-11%	-6
O=C(Nc1ccc(C(=O)Nc2ccccc2Cl)cc1)c1cccnc1	10	-1%	8.2µM*	5.8µM*	1%	-1
O=C1Nc2ccc(Br)cc2C1=C1CCCCC1	-9	-28%	u	16µM*	2%	29
Cc1ccc(C(O)c2ncc(-c3ccc(Cl)cc3)[nH]2)c(C)c1 (stereo unspecified)	x	-21%	u	u	-35%	8
Cc1cccc(N2CCN(C(=O)C3CCCCC3)CC2)c1C	12	u	-2%	-7%	-25%	-65*
CCS(=O)(=O)N1CC(=O)N(c2ccc(C)c(C)c2)C(C)(C(=O)NC2CCCCCC2)C1 (stereo unspecified)	x	-8%	x	x	3%	x
CN(C)c1ccc(/C=C/C(=O)c2ccc(O)cc2)cc1	-13	61%	-14%	1%	-13%	-106*
CN(Cc1nc(Cc2ccccc2F)no1)CC1(N2CCOCC2)CCCCC1	20	4%	3%	1%	-10%	-15
Cc1ccc(NC(=O)COc2ccccc2C(N)=O)cc1S(=O)(=O)N1CCCCCC1	-7	u	-13%	-22%	-18%	-55*
COc1ccc(/C=C2\CN(Cc3ccccc3)C/C(=C\c3ccc(OC)c(O)c3)C2=O)cc1O	u	5µM*	u	2.3µM*	-64%	-99*
SMILES	Giardia kill	TGFb SMAD3 inh	HT1080-NT tox	HT1080 IDH1KD tx	HepG2 tox	IL1B secr inh
Cc1cc(NC(=O)c2sccc2C)n(-c2nc3ccccc3[nH]2)n1	8	u	u	-27%	-15%	-82*
COc1ccc(/C=C2\SC(=S)N(CCC(=O)Nc3ccc(O)cc3)C2=O)cc1	2	0%	u	0%	3%	16
Fc1cccc(Cl)c1Cn1nnc2c(NCc3ccncc3)ncnc21	-21	-6%	u	u	-23%	18
O=C1C=CC(=Nc2ccc(F)cc2)O1	-5	-5%	u	u	4%	-51*
CC(=O)C1=C(C)NC(SCC(=O)c2ccc(Cl)cc2Cl)=C(C#N)C1c1ccco1 (stereo unspecified)	-2	u	u	u	-12%	-54*
CCOc1cccc(-c2c(C(=O)N/N=C(\C)c3ccccn3)nnn2-c2nonc2N)c1	-7	-16%	u	u	-13%	48
Cc1c(Cl)cccc1NC(=O)CC(c1ccc(F)cc1)N1Cc2ccccc2C1=O (stereo unspecified)	x	18µM*	x	x	-28%	x
CC(OC(=O)c1ccc(Cl)c(S(=O)(=O)N2CCOCC2)c1)C(=O)Nc1ccc(S(N)(=O)=O)cc1 (stereo unspecified)	0	3%	-1%	-1%	12%	28
CCNC(=S)N1CCC(Cc2ccccc2)CC1	6	0%	0%	-1%	-2%	-11
Cc1csc(=O)n1CC(=O)OC(C)C(=O)Nc1cccc(Cl)c1 (stereo unspecified)	12	5%	2%	3%	14%	-9
CCOC(=O)C(C)Oc1cccc2c(=O)n(CC(=O)Nc3ccc(OC)cc3)ccc12 (stereo unspecified)	x	-23%	-4%	0%	-41%	-55*
CC1CCN(C(=O)c2ccc([N+](=O)[O-])o2)CC1	u	-4%	14%	-3%	-15%	-24
Cc1oc2c(cc(NS(=O)(=O)c3ccc4c5c(cccc35)C(=O)N4)c3ccccc32)c1C(=O)OC(C)C	-15	0%	-22%	-28%	-31%	-21
Cc1cc(C)n(-c2ccc(C(=O)Nc3ccc(S(=O)(=O)N(C)C)cc3)cc2)n1	1	-13%	-19%	-13%	-38%	3
CCOc1ccc(CCNC(=O)Cn2c(=O)c3cccn3c3cccnc32)cc1	11	-5%	-1%	7%	0%	-66*
O=CNc1c(Cl)cc2c(c1Cl)Cc1cc([N+](=O)[O-])ccc1-2	10	3.2µM*	-1%	-12%	-32%	11
COc1ccccc1-c1cc(C(F)(F)F)nc(S(=O)(=O)CCCC(=O)Nc2cc(C)on2)n1	-2	-6%	9.2µM*	4.1µM*	-35%	-102*
